Hits are enriched below; roughly 9.2% of the tested compounds scored in any of these assays.
ELG1 genotoxic – qHTS screen for small molecules that induce genotoxicity in human embryonic kidney (HEK293T) cells expressing luciferase-tagged ELG1; Potency, µM (series often up to 46 µM), without a hit: at the top dose activity change, positive = activation, most hits filed as activators; HEK293T ELG1-luciferase reporter, luminescence, 16 h; hit rate 1.3% among 330,000; further: % of control where 0% means no effect; nearly all actives have a fitted effect of over 60% in size
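DMSO vehicle served as control against compound-treated ELG1-luciferase HEK293T cells; exposure lasted 16 hr at 37 °C and 5% CO2, followed by ONE-Glo luminescence detection after 30 min.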
SMN2 splice up – qHTS Assay for Enhancers of SMN2 Splice Variant Expression. HEK293 SMN2-luciferase splicing reporter, luminescence, 30-36 h. hit rate 2.8% among 210,000. Potency, µM (doses to about 46.1 µM), for the others: at the highest dose activity change, positive = activation, most hits filed as activators; further: % of control where 0% means no effect; nearly all actives have a fitted effect of over 55% in size
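HEK293 cells carry an SMN2 minigene-luciferase reporter in which exon 7 inclusion puts luciferase in frame. Cells were seeded at 2000 cells/well, attached for 10-12 hours, then exposed to compounds for 30-36 hours at 37C before ONE-Glo luminescence.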
Rab9 promoter act – qHTS Assay for Rab9 Promoter Activators. Huh7 Rab9 promoter-luciferase reporter, luminescence, 24 h. Potency, µM (highest dose often 9.22 µM), inactives show at the top dose activation, negative = inhibition, usual class: activators. hit rate 2.8% among 320,000. AID 485297, 2010; further: % of control where 0% means no effect; nearly all actives have a fitted effect of over 60% in size
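Huh7 cells stably carrying Rab9 promoter–luciferase reporter, plated 1500 cells/well, compound added after 2 h and incubated 24 h at 37 °C; luciferase luminescence then read after 10 min with detection reagent.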
FLuc counter – qHTS profiling assay for firefly luciferase inhibitor/activator using purifed enzyme and Km concentrations of substrates (counterscreen for miR-21 project); Luciferin 4-monooxygenase (Photinus pyralis), P08659; purified FLuc, Km substrates, luminescence inhibition; Potency, µM (doses to about 57.5 µM), inactives show at the top dose activity change, negative = inhibition, most hits filed as inhibitors; hit rate 6.9% among 360,000;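 further: plate controls were vehicle for no effect and reference inhibitor for full effect; nearly all actives have a fitted effect of over 55% in size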
Target sequence (P08659 whole entry, looked up): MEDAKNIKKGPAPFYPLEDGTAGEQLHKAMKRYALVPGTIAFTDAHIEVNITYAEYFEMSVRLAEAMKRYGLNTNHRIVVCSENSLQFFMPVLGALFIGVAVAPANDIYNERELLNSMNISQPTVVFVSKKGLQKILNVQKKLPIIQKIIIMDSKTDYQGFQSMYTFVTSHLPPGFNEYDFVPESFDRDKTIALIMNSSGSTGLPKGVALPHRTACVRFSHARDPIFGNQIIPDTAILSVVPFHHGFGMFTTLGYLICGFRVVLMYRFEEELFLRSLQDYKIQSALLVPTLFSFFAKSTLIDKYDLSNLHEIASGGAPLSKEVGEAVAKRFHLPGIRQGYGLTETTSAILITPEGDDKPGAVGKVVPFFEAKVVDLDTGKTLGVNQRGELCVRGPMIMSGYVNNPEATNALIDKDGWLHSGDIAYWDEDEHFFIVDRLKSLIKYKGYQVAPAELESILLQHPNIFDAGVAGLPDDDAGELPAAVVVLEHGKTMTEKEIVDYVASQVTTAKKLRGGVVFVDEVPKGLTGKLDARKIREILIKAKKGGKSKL
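Purified P. pyralis luciferase (10nM final) with 10uM D-luciferin and 10uM ATP (Km levels) in 50mM Tris acetate pH 7.5, 10mM Mg acetate, 0.01% Tween-20, 0.05% BSA; qHTS 6-point titration, ~60 µM downward; luminescence read.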
NPC1 promoter act – qHTS Assay for NPC1 Promoter Activators; Huh7 NPC1 promoter luciferase reporter, 24 h; Potency, µM (doses to about 9.22 µM), for the others: at the top dose activation, most hits filed as activators; hit rate 2.4% among 320,000; further: % of control where 0% means no effect; nearly all actives have a fitted effect of over 60% in size
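Huh7 cells stably carrying NPC1 promoter–luciferase, plated in Opti-MEM with 10% FBS for 2 h, were exposed to compound in DMSO for 24 h at 37 °C; luciferase reagent was added for 10 min and luminescence read.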
ELG1 DNA repair – qHTS screen for small molecules that inhibit ELG1-dependent DNA repair in human embryonic kidney (HEK293T) cells expressing luciferase-tagged ELG1 | Potency, µM (top dose mostly 46.1 µM), for the others: top-dose activity change, negative = inhibition, hits mostly inhibitors | HEK293T ELG1-luciferase reporter, luminescence, 16 h; DNA damage induced by 5-fluorouridine | hit rate 2.3% among 330,000; further: on the % scale 0 is the no-effect control and ±100 the full control effect; nearly all actives have a fitted effect of over 55% in size
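DMSO vehicle served as the neutral condition. Each well held 2,000 cells given 5-fluorouridine plus compound; after 16 hr at 37 °C/5% CO2, ONE-Glo was added and luciferase measured 30 min later.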
Numbers without * were called inactive; ? = inconclusive; · = no result shown; [ ] = remark or other dose. The call rests on the fitted dose curve; in most records, active means well fitted curve in the direction sought with a large enough effect; inconclusive means small, poorly fitted or top-dose-only effect, or another doubt; inactive means no such curve, though single readings can be large; an effect the other way counts as inactive or inconclusive. Potency means the concentration at half of the fitted maximal effect.

SMILES	ELG1 genotoxic	SMN2 splice up	Rab9 promoter act	FLuc counter	NPC1 promoter act	ELG1 DNA repair
COc1cccc(Cn2c(CNS(=O)(=O)c3ccc(F)c(Cl)c3)nc3cccnc32)c1	·	·	·	1.0%	·	·
O=C(Nc1ccc2ccccc2c1)c1cccc([N+](=O)[O-])c1	?	·	?	12µM*	?	?
O=C(N/N=C/c1ccoc1)c1cc(O)cc(O)c1	-0.1%	·	1.9%	?	-3.9%	?
Cc1ccc(CNC(=O)c2cc(-c3ccc(Cl)cc3)on2)cc1	·	·	·	-0.5%	·	·
CCC(=O)N1c2ccccc2CC1C(=O)NCc1ccc(N(C)C)cc1 (configuration not stated)	·	·	·	-5.0%	·	·
COc1cc(C)ccc1OCc1cc(C(=O)N2CCCCCCC2)no1	?	·	4.47µM*	21.3µM*	?	?
C=CCn1c(=NC(=O)c2sc3ccccc3c2Cl)sc2cc(S(N)(=O)=O)ccc21	15.9%	-19.4%	-6.4%	-0.8%	-2.5%	8.5%
O=C(Cc1c(Cl)cccc1Cl)OCC(=O)N1CCN(C(=O)c2ccco2)CC1	0.1%	8.6%	0.0%	-2.7%	-0.6%	-6.2%
Cc1cc(NC(=O)COC(=O)c2ccccc2NCCO)no1	8.9%	·	·	·	·	?
CC(C)=NNc1nc2sc3c(c2c(=O)[nH]1)CC(C)(C)OC3	0.1%	-0.3%	-4.4%	15.1µM*	0.7%	7.0%
Cc1ccc(S(=O)(=O)N2CCCCC2)cc1C(=O)OC1CCCCC1=O (configuration not stated)	12.0%	·	3.3%	0.0%	-3.6%	11.3%
Cc1cccc(CNc2nc(-c3ccccc3CN(C)C)nc3ccccc23)c1	·	-27.4%	·	·	·	·
Cc1cccc(/C=N/Nc2cc(N3CCOCC3)nc(N3CCOCC3)n2)c1	-2.5%	-20.0%	-8.9%	-13.0%	-0.1%	7.31µM*
COc1ccc(N2CCN(C(=O)CSc3ncccc3-c3nc4ccccc4[nH]3)CC2)cc1	2.8%	-30.7%	-2.1%	10.7µM*	8.0%	16.5%
N#CC1=C(SCC(=O)NC2CC2)NC(=O)C(C#N)C12CCCCC2 (configuration not stated)	0.1%	-16.6%	-0.3%	-1.0%	-2.5%	-2.5%
COC(=O)CNC(=O)CCc1nnc(C2(c3ccc(Cl)cc3)CCC2)o1	?	·	17.9%	?	8.2%	?
CCOC(=O)C1CCN(C(=O)COc2ccc3c(C)cc(=O)oc3c2)CC1	2.8%	·	-0.8%	1.5%	-0.3%	1.3%
COc1ccccc1OCCCn1c(C2CC(=O)N(c3ccccc3Cl)C2)nc2ccccc21 (configuration not stated)	·	17.5%	·	16.9µM*	·	·
COc1ccc(-c2noc(-c3ccccc3Cl)n2)cc1OC	?	5.62µM*	2.51µM*	2.69µM*	3.16µM*	?
Fc1ccccc1Cn1c(-c2ccccc2)nc2ccccc21	·	39.7%	·	?	·	·
CC1=Nn2c(nc3sc4c(c3c2=O)CCCC4)SC1	?	10µM*	?	21.3µM*	25.1%	?
CCc1cccc2c(C(=O)COC(=O)c3ccccc3)c[nH]c12	?	26.3%	?	2.39µM*	?	?
COc1cccc(-c2nc(-c3cccs3)no2)c1	?	·	2.51µM*	0.269µM*	2.82µM*	?
COc1cc(NC(=O)c2cc3ccccc3cc2OC)ccc1NC(=O)c1cccs1	-15.6%	·	-1.4%	-0.2%	-6.9%	14.6µM*
COc1ccc(NC(=O)Nc2ccccc2F)cc1	2.59µM*	11.2µM*	0.447µM*	3.38µM*	0.562µM*	?
SMILES	ELG1 genotoxic	SMN2 splice up	Rab9 promoter act	FLuc counter	NPC1 promoter act	ELG1 DNA repair
Cc1nc2ccccn2c1/C(O)=C1\C(=O)C(=O)N(CCN2CCOCC2)C1c1cccs1 (configuration not stated)	0.5%	5.1%	-4.9%	2.7%	-2.7%	-8.5%
Cc1csc(NC(=O)c2c(-c3c(Cl)cccc3Cl)noc2C)n1	1.2%	-15.7%	-2.5%	-1.2%	-2.3%	-19.2%
COc1cc(NC(=O)CCn2cnc3ccccc3c2=O)cc(OC)c1	·	·	·	-5.8%	·	·
O=C(COC(=O)c1ccc(Cl)s1)c1cc2ccccc2o1	1.7%	22.2%	1.8%	23.9µM*	4.3%	1.2%
C/C(=N\NC(=O)c1cc2ccccc2cc1O)c1ccccn1	?	·	-24.4%	4.78µM*	2µM*	?
COc1cc(/C=C/C(=O)N2CCC=CC2=O)cc(OC)c1OC	?	-107.1%	-42.1%	-1.9%	-33.9%	?
CC(C)CCn1c(C(C)O)nc2ccccc21 (configuration not stated)	-0.6%	-22.7%	3.5%	7.3%	0.0%	-13.8%
CCOc1cccc(/C=N/NC(=O)c2cccnc2)c1O	?	·	-11.4%	19µM*	-21.5%	?
O=C(c1ccncc1)N1CCC2(CCN(Cc3nccs3)CC2)CC1	·	-7.8%	·	·	·	·
COC(=O)c1sc(NC(=O)c2ccc(C)o2)nc1C	?	1.58µM*	2.82µM*	5.36µM*	?	?
O=C(Nc1ccc([N+](=O)[O-])cn1)c1cc(-c2cccc(Br)c2)nc2ccccc12	0.1%	8.7%	-5.1%	-16.2%	-4.3%	0.0%
N#CC(C#N)=C1C=CC=CN1/C(=C\c1ccccc1Cl)C(=O)c1ccccc1	-22.1%	-116.6%	-27.7%	?	-20.8%	?
COc1cccc(CN2CC(C(=O)NCCN3CCOCC3)CCC2=O)c1 (configuration not stated)	2.6%	·	1.0%	-0.1%	1.1%	3.0%
Cc1ccc(N(C)C(=O)c2noc3c2CCCCC3)cc1C	·	·	·	-2.2%	·	·
Cc1cc(C)cc(OCC(=O)OCC(=O)Nc2cc(C)nn2-c2ccccc2)c1	-2.0%	·	1.2%	1.3%	-5.0%	-3.0%
CCn1cc(CNC(=O)c2ccc3nc(Cc4ccccc4F)oc3c2)cn1	9.7%	·	-5.8%	?	0.5%	4.2%
c1ccc2c(-n3cccn3)cccc2c1	?	-4.1%	24.3%	15.1µM*	?	?
O=C(O)c1ccncc1.O=C(O)c1ccncc1.[Cl][Pt]([Cl])([Cl])[Cl]	·	-8.0%[9.22 µM]	·	·	·	·
COC(=O)c1cccc(NC(=O)c2nsc3ccccc23)c1	·	?	·	0.953µM*	·	·
COc1ccc(OC)c(CN2CCN(C(=O)CNC(=O)c3ccccc3F)CC2)c1	-3.7%	·	·	·	·	18.4%

High-throughput results: PubChem BioAssay, National Center for Advancing Translational Sciences (NCATS)
